Measured values published in PubChem BioAssay (NCATS).
Results filed as inconclusive are left out. Activity calls are given as the source filed them. Unless noted, calls follow the shape of the dose curve; as a rule, active = well fitted curve in the direction sought with a large enough effect; inconclusive = small, poorly fitted or top-dose-only effect, or another doubt; inactive = no such curve, though single readings can be large; an effect the other way counts as inactive or inconclusive.

Legend:
[1] = molecular target: Rap guanine nucleotide exchange factor 3 (Homo sapiens) (UniProt O95398); assay: Confirmatory qHTS for antagonist of cAMP-regulated guanine nucleotide exchange factor 3 (EPAC1) (AID 1645880); conditions: EPAC1 Rap1B-BODIPY-GDP exchange, fluorescence; activity, negative = inhibition: at 115 µM (top of the series); also: nearly all actives have a fitted effect of over 55% in size; also: potency is read from the fitted curve at half-maximal effect;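 as to activity, negative = inhibition: plate controls were DMSO only for no effect and full effect of the ATA control for full effect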
Rap guanine nucleotide exchange factor 3 (Homo sapiens), sequence (O95398 whole entry, looked up): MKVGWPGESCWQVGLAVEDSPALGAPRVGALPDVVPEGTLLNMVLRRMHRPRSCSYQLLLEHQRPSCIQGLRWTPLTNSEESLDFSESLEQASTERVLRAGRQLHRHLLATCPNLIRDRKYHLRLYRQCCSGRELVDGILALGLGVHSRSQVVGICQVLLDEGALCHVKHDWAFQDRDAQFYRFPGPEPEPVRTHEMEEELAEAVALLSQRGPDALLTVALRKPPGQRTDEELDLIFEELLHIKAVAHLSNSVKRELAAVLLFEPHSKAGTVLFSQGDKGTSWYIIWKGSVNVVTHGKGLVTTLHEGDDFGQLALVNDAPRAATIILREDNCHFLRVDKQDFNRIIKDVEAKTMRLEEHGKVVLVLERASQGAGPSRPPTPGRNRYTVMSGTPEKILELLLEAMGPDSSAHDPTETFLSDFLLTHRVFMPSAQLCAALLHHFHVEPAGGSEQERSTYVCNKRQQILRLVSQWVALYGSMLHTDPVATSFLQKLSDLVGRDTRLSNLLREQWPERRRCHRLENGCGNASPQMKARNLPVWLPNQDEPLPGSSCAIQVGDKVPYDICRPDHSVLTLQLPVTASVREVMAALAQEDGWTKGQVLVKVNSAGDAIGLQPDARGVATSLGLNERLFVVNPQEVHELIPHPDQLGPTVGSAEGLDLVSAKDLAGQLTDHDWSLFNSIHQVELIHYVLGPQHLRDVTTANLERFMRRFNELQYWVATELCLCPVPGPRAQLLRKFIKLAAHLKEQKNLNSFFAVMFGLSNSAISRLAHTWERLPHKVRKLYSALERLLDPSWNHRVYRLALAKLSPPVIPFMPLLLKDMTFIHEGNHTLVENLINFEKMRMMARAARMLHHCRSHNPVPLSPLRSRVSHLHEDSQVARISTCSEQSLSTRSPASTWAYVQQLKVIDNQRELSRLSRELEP
Outline: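 Released BODIPY-GDP fluoresces less than Rap1-bound BODIPY-GDP; the signal is followed at 480/540 nm at 5-min intervals over 30 min, after 5 min at room temperature. Reactions contain 100 nM EPAC1, 250 nM RAP1B-BODIPY-GDP and 50 uM GDP; results are normalized to ATA and DMSO.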

[2] = molecular target: Rap guanine nucleotide exchange factor 3 (Homo sapiens) (UniProt O95398); assay: Confirmatory qHTS for agonist of cAMP-regulated guanine nucleotide exchange factor 3 (EPAC1) (AID 1645881); also: nearly all actives have a fitted effect of over 75% in size; also: potency is read from the fitted curve at half-maximal effect;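 as to activation: EPAC1 catalysed release of BODIPY-GDP from Rap1B seen as fluorescence loss; 100% = effect of cAMP agonist control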
[3] = molecular target: Rap guanine nucleotide exchange factor 4 (Homo sapiens) (UniProt Q8WZA2); assay: Confirmatory qHTS for agonist of cAMP-regulated guanine nucleotide exchange factor 4 (EPAC2) (AID 1645884);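 also: nucleotide exchange releases bodipy-GDP from Rap1 and this lowers its fluorescence; nearly all actives have a fitted effect of over 65% in size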; also: potency is read from the fitted curve at half-maximal effect
Rap guanine nucleotide exchange factor 4 (Homo sapiens), sequence (Q8WZA2 whole entry, looked up): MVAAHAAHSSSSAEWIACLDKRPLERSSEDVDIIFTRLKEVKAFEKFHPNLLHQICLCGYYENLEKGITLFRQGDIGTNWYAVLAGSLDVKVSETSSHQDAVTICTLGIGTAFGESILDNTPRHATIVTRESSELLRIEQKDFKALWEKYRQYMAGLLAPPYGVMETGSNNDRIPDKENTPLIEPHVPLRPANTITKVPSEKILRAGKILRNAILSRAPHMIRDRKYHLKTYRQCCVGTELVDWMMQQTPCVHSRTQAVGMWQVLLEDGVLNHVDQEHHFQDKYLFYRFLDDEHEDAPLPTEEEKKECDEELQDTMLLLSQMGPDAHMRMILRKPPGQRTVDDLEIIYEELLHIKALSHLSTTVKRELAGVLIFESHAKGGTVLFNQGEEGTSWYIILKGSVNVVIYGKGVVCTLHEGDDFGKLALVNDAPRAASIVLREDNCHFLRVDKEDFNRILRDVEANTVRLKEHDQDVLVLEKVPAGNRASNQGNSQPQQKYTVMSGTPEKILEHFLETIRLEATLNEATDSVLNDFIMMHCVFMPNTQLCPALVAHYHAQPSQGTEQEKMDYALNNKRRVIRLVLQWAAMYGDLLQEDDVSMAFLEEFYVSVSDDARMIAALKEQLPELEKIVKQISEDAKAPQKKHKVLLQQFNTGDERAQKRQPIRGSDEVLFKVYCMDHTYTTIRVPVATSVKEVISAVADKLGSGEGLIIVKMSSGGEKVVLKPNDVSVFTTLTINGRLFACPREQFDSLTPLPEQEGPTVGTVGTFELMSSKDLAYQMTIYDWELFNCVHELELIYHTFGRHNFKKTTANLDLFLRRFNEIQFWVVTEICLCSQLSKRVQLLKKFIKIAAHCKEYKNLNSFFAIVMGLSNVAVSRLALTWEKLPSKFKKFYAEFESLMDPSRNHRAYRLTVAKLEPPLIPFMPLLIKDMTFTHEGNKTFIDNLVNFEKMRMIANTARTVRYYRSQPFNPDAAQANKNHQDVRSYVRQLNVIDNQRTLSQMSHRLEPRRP

[4] = molecular target: Rap guanine nucleotide exchange factor 4 (Homo sapiens) (UniProt Q8WZA2); assay: Confirmatory qHTS for antagonist of cAMP-regulated guanine nucleotide exchange factor 4 (EPAC2) (AID 1645885); also: nearly all actives have a fitted effect of over 25% in size; also: potency is read from the fitted curve at half-maximal effect
[5] = molecular target: Rap guanine nucleotide exchange factor 3 (Homo sapiens) (UniProt O95398); assay: Counterscreen qHTS for agonist of cAMP-regulated guanine nucleotide exchange factor 3 (EPAC1) (AID 1645889); also: nearly all actives have a fitted effect of over 40% in size; also: potency is read from the fitted curve at half-maximal effect; as to activation: % of control where 0% means no effect
Outline: (§1)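 Rap1B–BODIPY-GDP (250 nM) with 50 uM GDP; compounds pin-transferred to 9.74 nM–152 uM final (activator) or from 7.32 nM upwards (inhibitor). Fluorescence Ex/Em 480/540 nm read at 5 and 30 min, then after adding cAMP or buffer, at room temperature.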

[6] = molecular target: Tumor susceptibility gene 101 protein (Homo sapiens) (UniProt Q99816); assay: qHTS Assay for Iinhibitors of HIV-1 Budding by Blocking the Interaction of PTAP/TSG101: Hit Validation (AID 651600); also: nearly all actives have a fitted effect of over 70% in size; also: potency is read from the fitted curve at half-maximal effect
Tumor susceptibility gene 101 protein (Homo sapiens), sequence (Q99816 whole entry, looked up, the tested form may be a part): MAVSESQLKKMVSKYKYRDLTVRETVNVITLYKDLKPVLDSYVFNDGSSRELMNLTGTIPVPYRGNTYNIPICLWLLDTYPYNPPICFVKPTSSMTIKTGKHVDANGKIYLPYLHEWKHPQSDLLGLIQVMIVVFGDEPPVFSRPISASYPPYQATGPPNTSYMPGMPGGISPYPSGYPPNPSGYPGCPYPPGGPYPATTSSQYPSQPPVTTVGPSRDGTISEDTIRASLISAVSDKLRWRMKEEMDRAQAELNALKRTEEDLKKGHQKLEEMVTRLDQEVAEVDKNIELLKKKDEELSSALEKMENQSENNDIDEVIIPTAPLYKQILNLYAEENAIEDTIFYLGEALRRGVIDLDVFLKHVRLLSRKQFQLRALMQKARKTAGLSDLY
Outline: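 FITC-PTAP peptide (50 nM final) binding to Tsg101 binding domain (10 uM final) was measured by polarization after 20 min at r.t. with compounds, in 10 mM HEPES pH 7.5 buffer with 0.15 M NaCl and 0.01% Tween 20.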

[7] = molecular target: Rap guanine nucleotide exchange factor 3 (Homo sapiens) (UniProt O95398); assay: Counterscreen qHTS for antagonist of cAMP-regulated guanine nucleotide exchange factor 3 (EPAC1) (AID 1645888); also: % of control where 0% means no effect
Outline: as §1

[8] = molecular target: Lysosomal acid glucosylceramidase (Homo sapiens) (UniProt P04062); assay: Glucocerebrosidase-p2 (AID 348; in the data active = potency below about 10 µM; also: potency is read from the fitted curve at half-maximal effect); conditions: purified GBA, blue fluorogenic substrate, 40 min
Lysosomal acid glucosylceramidase (Homo sapiens), sequence (P04062 whole entry, looked up): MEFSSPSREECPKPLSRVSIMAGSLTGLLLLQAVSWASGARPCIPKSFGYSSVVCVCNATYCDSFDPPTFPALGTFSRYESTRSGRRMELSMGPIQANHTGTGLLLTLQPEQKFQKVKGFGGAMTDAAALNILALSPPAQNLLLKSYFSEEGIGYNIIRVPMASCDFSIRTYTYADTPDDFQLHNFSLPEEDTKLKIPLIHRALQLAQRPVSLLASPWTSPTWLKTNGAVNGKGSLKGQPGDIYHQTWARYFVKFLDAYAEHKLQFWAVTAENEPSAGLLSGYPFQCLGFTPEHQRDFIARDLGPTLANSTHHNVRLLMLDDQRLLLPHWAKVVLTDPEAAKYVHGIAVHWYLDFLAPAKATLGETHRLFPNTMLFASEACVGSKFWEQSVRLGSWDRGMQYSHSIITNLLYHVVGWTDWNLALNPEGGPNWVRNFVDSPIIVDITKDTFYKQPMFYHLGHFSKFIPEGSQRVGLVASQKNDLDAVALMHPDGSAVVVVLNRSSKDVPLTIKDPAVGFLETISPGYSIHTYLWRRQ
Outline: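 Normal human glucocerebrosidase (0.2 nM) with blue fluorogenic substrate (80 uM final) in citrate/phosphate pH 5.9 with 10mM sodium taurocholate, 0.01% tween-20; 40 min RT, NaOH/glycine stop; fluorescence Ex 365/Em 440; AC50 from a titration from 0.6 nM upwards.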

[9] = AP1 Signaling Pathway (AID 357; active = well fitted curve in either direction with a large enough effect, not every such curve was filed as active;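 also: ME-180 reporter cells stimulated with EGF at its EC50 level; % is scaled to controls: 0 for no effect and ±100 for the full control effect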); conditions: ME-180 AP-1-bla reporter, EGF-induced, beta-lactamase ratio, 5 h; at 7.69 µM (top of the series) unless noted
Outline: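 Cells are seeded overnight, exposed to compound titrations and an EC50 level of EGF for 5 hours at 37 °C, then loaded with CCF4 dye for 2.5 hours. Beta-lactamase activity under the AP-1 element is read as a blue/green ratio.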

[10] = molecular target: Cytochrome P450 1A2 (Homo sapiens) (UniProt P05177); assay: p450-cyp1a2 (AID 410; calls by dose curve; also: potency is read from the fitted curve at half-maximal effect)
Outline: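 Luminescent demethylation readout: Luciferin-ME (100uM, equal to Km) turned over by 20nM CYP1A2 for 60 min at room temperature after NADPH regeneration addition, following 10 min compound preincubation. Normalization used 57 uM furafylline as full inhibition.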

[11] = NFAT Signaling Pathway (AID 444; active = well fitted curve in either direction with a large enough effect, not every such curve was filed as active;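 also: carbachol stimulus at about its EC50 of 1 µM final; % is scaled to controls: 0 for no effect and ±100 for the full control effect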); conditions: Jurkat NFAT-bla M1, carbachol, beta-lactamase ratio, 5 h; at 7.69 µM (top of the series) unless noted
Outline: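 Jurkat cells with NFAT-driven β-lactamase reporter and co-expressed M1 receptor, stimulated with carbachol (final 1 uM, ~EC50), compound titration, 5 h at 37 °C. CCF4 loaded 1 h at RT; 460/530 nm ratio gave %activity and AC50.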

[12] = Stat Signaling Pathway (AID 446; active = well fitted curve in either direction with a large enough effect, not every such curve was filed as active;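 also: ME-180 cervical cancer cells given 40 pM IL-6 alongside compound; SIE-controlled beta-lactamase reporter measured as 460/530 nm FRET emission ratio; % is scaled to controls: 0 for no effect and ±100 for the full control effect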)
Outline: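 Normalization used AC90 stimulation (300 pM IL-6) and AC90 inhibition (125 nM pan-JAK inhibitor at 40 pM IL-6). The underlying signal is SIE-driven beta-lactamase in ME-180 cells after 5 h IL-6 exposure with compound.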

[13] = molecular target: Mitogen-activated protein kinase 10 (Mus musculus) (UniProt Q61831); assay: JNK3 AlphaScreen Assay (AID 530; active = well fitted curve in either direction with a large enough effect, not every such curve was filed as active;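 also: kinase came from lysate of stimulated human HepG2 cells; signal reports phosphorylation of biotinylated GST-cJun 1-79 at Ser73 with 10 µM ATP; % is scaled to controls: 0 for no effect and ±100 for the full control effect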)
Outline: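 Activity was read by AlphaScreen after JNK3-containing HepG2 lysate (cytokine pre-activated) phosphorylated biotinylated GST-cJun with 10 uM ATP at room temperature. Phospho-Ser73 cJun antibody with Protein-A acceptor beads provided detection.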

[14] = molecular target: Cytochrome P450 3A4 (Homo sapiens) (UniProt P08684); assay: qHTS Assay for Inhibitors and Substrates of Cytochrome P450 3A4 (AID 884); also: potency is read from the fitted curve at half-maximal effect; nearly all actives have a fitted effect of over 50% in size
Cytochrome P450 3A4 (Homo sapiens), sequence (P08684 whole entry, looked up): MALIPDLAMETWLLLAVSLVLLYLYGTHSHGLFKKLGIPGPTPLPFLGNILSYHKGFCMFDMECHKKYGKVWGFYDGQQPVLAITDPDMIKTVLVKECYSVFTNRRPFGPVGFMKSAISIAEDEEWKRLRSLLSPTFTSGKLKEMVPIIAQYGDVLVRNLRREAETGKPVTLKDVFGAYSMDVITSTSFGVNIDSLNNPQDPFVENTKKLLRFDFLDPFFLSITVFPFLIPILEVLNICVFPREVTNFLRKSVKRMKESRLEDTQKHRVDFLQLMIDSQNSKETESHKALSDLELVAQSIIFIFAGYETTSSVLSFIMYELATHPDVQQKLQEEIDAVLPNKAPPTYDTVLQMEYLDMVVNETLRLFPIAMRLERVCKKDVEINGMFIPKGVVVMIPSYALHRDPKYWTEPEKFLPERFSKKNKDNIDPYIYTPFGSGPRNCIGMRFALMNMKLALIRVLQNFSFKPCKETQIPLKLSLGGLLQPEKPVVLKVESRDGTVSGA
Outline: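 Luminescent readout of luciferin produced by CYP3A4 (20 nM) dealkylation of Luciferin-PPXE, 25 uM (its KM). NADPH-driven reaction ran 60 min at RT after 10 min compound preincubation; data scaled to 57 uM ketoconazole as 100% inhibition.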

[15] = molecular target: Cytochrome P450 3A4 (Homo sapiens) (UniProt P08684); assay: qHTS Assay for Activators of Cytochrome P450 3A4 (AID 885); also: nearly all actives have a fitted effect of over 65% in size
Outline: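 Human CYP3A4 dealkylates Luciferin-PPXE to luciferin, which luciferase detection converts to light. Substrate was at its KM (25uM), buffer 200mM KPO4, reaction 60 min at RT.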

[16] = molecular target: 3',5'-cyclic-AMP phosphodiesterase 4B (Homo sapiens) (UniProt Q07343); assay: qHTS Assay for Inhibitors of PDE-IV (AID 607; active = well fitted activation curve with a large enough effect in the main read-out, with a control signal flat, not every such curve was filed as active; also: % of control where 0% means no effect)
Outline: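 HEK293 ACTOne cells with CNG channel (1000/well), endogenous PDE4; membrane potential dye, compounds up to 22.9 uM final. Fluorescence Ex 535/Em 590; RO 20-1724 (100 uM final) as reference.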

[17] = molecular target: Cytochrome P450 2D6 (Homo sapiens) (UniProt P10635); assay: qHTS Assay for Inhibitors and Substrates of Cytochrome P450 2D6 (AID 891); also: potency is read from the fitted curve at half-maximal effect; nearly all actives have a fitted effect of over 60% in size
Outline: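 Luminescent read-out of luciferin formed by 5 nM human CYP2D6 demethylating 30 uM Luciferin-ME EGE (Km level) over 60 min at room temperature after NADPH regeneration addition. Data normalized to full inhibition by 1.43 uM quinidine.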

[18] = molecular target: Cytochrome P450 2C19 (Homo sapiens) (UniProt P33261); assay: qHTS Assay for Inhibitors and Substrates of Cytochrome P450 2C19 (AID 899); also: potency is read from the fitted curve at half-maximal effect; nearly all actives have a fitted effect of over 60% in size
Outline: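 5 nM human CYP2C19 with 10uM Luciferin-H EGE (at KM) in 50mM KPO4, compound preincubated 10 min at 37C, then NADPH regeneration for 60 min at 37C. Luciferin read by luminescence after detection reagent; normalized to 57uM ketoconazole as full inhibition.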

[19] = molecular target: Dual specificity protein kinase CLK4 (Homo sapiens) (UniProt Q9HAZ1); assay: qHTS Assay for Inhibitors of CDC-like Kinase 4 (ADP-Glo Assay) (AID 1771); also: potency is read from the fitted curve at half-maximal effect; nearly all actives have a fitted effect of over 70% in size
Dual specificity protein kinase CLK4 (Homo sapiens), sequence (Q9HAZ1 whole entry, looked up): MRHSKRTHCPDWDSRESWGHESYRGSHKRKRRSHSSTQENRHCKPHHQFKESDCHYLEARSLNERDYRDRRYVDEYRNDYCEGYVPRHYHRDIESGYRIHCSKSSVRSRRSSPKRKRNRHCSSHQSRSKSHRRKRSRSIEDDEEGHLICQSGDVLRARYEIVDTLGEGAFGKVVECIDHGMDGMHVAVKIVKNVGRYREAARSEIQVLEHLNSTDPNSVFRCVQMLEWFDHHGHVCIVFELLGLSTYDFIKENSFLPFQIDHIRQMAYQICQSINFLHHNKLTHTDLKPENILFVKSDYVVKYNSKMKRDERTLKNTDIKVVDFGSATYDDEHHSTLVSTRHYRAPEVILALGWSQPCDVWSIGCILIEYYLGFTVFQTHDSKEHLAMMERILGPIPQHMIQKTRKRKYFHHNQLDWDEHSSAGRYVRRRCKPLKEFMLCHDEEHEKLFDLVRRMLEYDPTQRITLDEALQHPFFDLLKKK
Outline: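 ADP production was read by ADP-Glo luminescence after residual ATP depletion, following 1 h room-temperature reaction of 25 nM Clk4, 1 uM ATP and 100 uM RS peptide with MgCl2, EGTA, DTT and Triton X-100.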

[20] = molecular target: Ubiquitin carboxyl-terminal hydrolase 1 (Homo sapiens) (UniProt O94782); assay: Inhibitors of USP1/UAF1: Pilot qHTS (AID 504865);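 also: rhodamine fluorescence freed from ubiquitin-rhodamine substrate followed over time; top concentration of the series differs between compounds; % is scaled to controls: 0 for no effect and ±100 for the full control effect; nearly all actives have a fitted effect of over 35% in size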
Ubiquitin carboxyl-terminal hydrolase 1 (Homo sapiens), sequence (O94782 whole entry, looked up): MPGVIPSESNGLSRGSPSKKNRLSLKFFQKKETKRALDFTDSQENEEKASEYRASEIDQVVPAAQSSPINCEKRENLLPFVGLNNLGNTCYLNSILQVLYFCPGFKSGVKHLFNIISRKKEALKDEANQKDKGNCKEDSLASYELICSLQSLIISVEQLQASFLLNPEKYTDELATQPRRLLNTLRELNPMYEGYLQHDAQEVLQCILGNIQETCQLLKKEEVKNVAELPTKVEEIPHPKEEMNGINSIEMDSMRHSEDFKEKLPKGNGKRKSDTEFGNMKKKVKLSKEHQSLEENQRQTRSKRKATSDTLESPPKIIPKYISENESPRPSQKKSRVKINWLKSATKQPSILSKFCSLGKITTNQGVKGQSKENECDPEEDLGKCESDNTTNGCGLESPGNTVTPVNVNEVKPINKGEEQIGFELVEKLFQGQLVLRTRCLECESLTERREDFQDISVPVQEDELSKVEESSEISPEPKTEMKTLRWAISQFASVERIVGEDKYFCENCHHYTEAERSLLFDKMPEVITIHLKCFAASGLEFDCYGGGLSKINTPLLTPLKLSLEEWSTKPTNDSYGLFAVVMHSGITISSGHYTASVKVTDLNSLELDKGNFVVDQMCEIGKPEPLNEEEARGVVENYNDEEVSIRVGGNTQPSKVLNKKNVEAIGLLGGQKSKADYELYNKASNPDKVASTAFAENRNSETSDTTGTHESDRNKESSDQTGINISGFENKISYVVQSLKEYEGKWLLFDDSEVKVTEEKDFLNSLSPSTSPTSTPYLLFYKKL
Outline: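 Deubiquitinase activity followed as kinetic rhodamine fluorescence release from 150 nM Ub-Rho. 1 nM USP1/UAF1 with compound, after 15 min room-temperature preincubation, in HEPES pH 7.8 buffer containing TCEP, EDTA, BSA and Tween-20.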

[21] = molecular target: Glucocorticoid receptor (Homo sapiens) (UniProt P04150); assay: GR-GFP Redistribution (AID 450;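 active = compounds whose dose series gives a full or clear partial fitted curve of increased nuclear translocation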; also: potency is read from the fitted curve at half-maximal effect); conditions: U2OS GR-GFP nuclear translocation, laser cytometry, 2 h
[22] = qHTS Assay for Identification of Small Molecule Agonists for Hypoxia Response Element Signaling Pathway (AID 914; active = well fitted activation curve with a large enough effect in the signal ratio, with a control signal flat, not every such curve was filed as active; the % refers to the signal ratio; also: potency is read from the fitted curve at half-maximal effect); conditions: ME-180 (cervical carcinoma) HRE-bla reporter, beta-lactamase ratio, CoCl2, 17 h; activation: stronger effect = higher value
Outline: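 AC50 values come from titration-series %Activity, taken as the 460/530nm ratio of CCF4 fluorescence (excitation 405nm). CellSensor HRE-bla ME-180 cells were treated 17 hours at 37 C with compound plus an EC50 level of CoCl2.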

[23] = molecular target: Dual specificity protein kinase CLK4 (Homo sapiens) (UniProt Q9HAZ1); assay: qHTS Assay for Inhibitors of CDC-like Kinase 4 (ADP-FP Assay) (AID 1795);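 also: recombinant human CLK4 phosphorylating RS repeat peptide at 1 µM ATP; % is scaled to controls: 0 for no effect and ±100 for the full control effect; nearly all actives have a fitted effect of over 60% in size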
Outline: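 Kinase activity was measured as ADP production using Transcreener orange tracer (4 nM) and ADP antibody (1 ug/mL) fluorescence polarization, with ADP calculated from a calibration curve. The 1 h reaction contained 6.25 nM Clk4, 1 uM ATP and 100 uM RS peptide at pH 7.5 with Mg2+.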

Cc1nc2c(C(=O)NCCC3=CCCCC3)c[nH]n2c(=O)c1Cl
active: Potency [1] 75.7 µM | Potency [4] 6.75 µM
inactive: Potency [2] | Potency [3] | Potency [5]

O=C1c2cccc3c(O)ccc(c23)C(=O)N1Cc1ccccc1
inactive: Potency [1]
active: Potency [6] 2.59 µM | Potency [2] 89.1 µM | Potency [3] 100 µM | Potency [4] 75.7 µM | Potency [5] 39.8 µM

Cc1ccc2oc(=O)n(CCCOc3ccccc3Cl)c2c1
inactive: Potency [1] | Potency [2] | Potency [3] | Potency [4] | Potency [5]

CCc1ccc([C@@H]2CC=C(C(=O)O)[C@H](c3ccc(C(C)(C)C)cc3)N2S(=O)(=O)c2ccc(C)cc2)cc1
inactive: Potency [2] | Potency [3] | Potency [5]
active: Potency [1] 37.9 µM | Potency [4] 37.9 µM

O=S(=O)(O)c1ccc(N=NNc2ccc(Br)cc2)cc1
active: Potency [4] 26.9 µM
inactive: Potency [1] | Potency [2] | Potency [3] | Potency [5]

CCN1C(=O)c2cccc3c(N)ccc(c23)C1=O
inactive: Potency [1]
active: Potency [6] 2.06 µM | Potency [2] 100 µM | Potency [3] 100 µM | Potency [4] 75.7 µM | Potency [5] 35.5 µM

COc1ccc(S(=O)(=O)Nc2c(C)nn(C)c2C)cc1Br
inactive: Potency [1] | Potency [2] | Potency [3] | Potency [4] | Potency [5]

CSc1ccc(C2C(C(=O)c3ccco3)=C(O)C(=O)N2c2nnc(SC)s2)cc1 (centres undefined)
inactive: Potency [2] | Potency [3] | Potency [5]
active: Potency [1] 33.8 µM | Potency [4] 19 µM

Cc1ccc(C)c(CSc2nnc(C)n3c2cc2sccc23)c1
inactive: Potency [1] | Potency [2] | Potency [3] | Potency [4] | Potency [5]

Cc1ccc2oc(=O)c(/C=C(\O)c3cccs3)nc2c1
active: Potency [2] 100 µM | Potency [3] 89.1 µM | Potency [4] 23.9 µM | Potency [5] 39.8 µM
inactive: Potency [1]

O=C1C(Cc2ccccc2)SC(=Nc2ccccc2)N1c1ccccc1 (centres undefined)
inactive: Potency [1] | Potency [2] | activation [3] 1.92% [at 17.1 µM, percent relative to cAMP agonist control] | Potency [4] | activation [5] 18.1% [at 30.8 µM]

Oc1ccc2ccc3cccc[n+]3c2c1
inactive: Potency [1] | Potency [4]
active: Potency [6] 4.11 µM | Potency [2] 112 µM | Potency [3] 100 µM | Potency [5] 39.8 µM

COc1ccc(N2CCN(CCCNC(=O)c3ccc4nc(CCc5ccccc5)oc4c3)CC2)cc1
inactive: Potency [1] | Potency [2] | Potency [3] | Potency [4] | Potency [5]

C/C=C/C(=O)Nc1cccc(C2=NOC3(C2)C[C@@H](C(N)=O)N(C(=O)/C(C)=C/C)C3)c1 (some centres undefined)
inactive: Potency [1] | Potency [2] | Potency [3] | Potency [4] | Potency [5]

CC(=O)c1cccc(NC(=O)c2c(-c3ccccc3)c(-c3ccccc3)nn(C)c2=O)c1
inactive: Potency [1] | Potency [2] | Potency [3] | Potency [4] | Potency [5]

CC(C)CCn1c(Oc2ccc(Cl)cc2)nc2c1c(=O)n(C)c(=O)n2C
active: Potency [4] 16.9 µM
inactive: Potency [1] | Potency [2] | Potency [3] | Potency [5]

Cc1nc(Nc2ccc(S(=O)(=O)N3CCCCC3C)cc2)c2nnn(Cc3ccccc3)c2n1 (centres undefined)
inactive: Potency [6] | Potency [1] | Potency [2] | Potency [3] | Potency [4] | Potency [5]

Cc1ccc(-c2ccc(CCC(=O)O)n2-c2ccc(C(C)C)cc2)cc1
active: Potency [1] 75.7 µM
inactive: Potency [2] | Potency [3] | Potency [4] | Potency [5]

Nc1ccc(Oc2ncccn2)cc1
inactive: Potency [1] | Potency [2] | Potency [3] | Potency [7]

O=C(c1cnccn1)N1CCC[C@@]2(CCN(c3cccc(-c4ccccc4)c3)C2)C1
inactive: Potency [8] > 11.4 µM | activity change, negative = inhibition [9] -18.4% | activity change, negative = inhibition [11] 7.34% | outcome [12] | Potency [13] | outcome [15] | Potency [1] | Potency [2] | Potency [3] | Potency [4]
active: Potency [10] 25.1 µM | Potency [14] 3.98 µM

COc1ccc2[nH]cc(CCNc3ncnc4ccc(-c5ccccc5OC)cc34)c2c1
inactive: activity change, negative = inhibition [9] -28.6% | activity change, negative = inhibition [11] 20.2% | outcome [12] | Potency [16] | outcome [15] | Potency [20] | Potency [1] | Potency [2] | Potency [3] | Potency [4]
active: Potency [10] 7.94 µM | Potency [17] 3.98 µM | Potency [18] 2 µM | Potency [19] 25.1 µM

COc1ccc(C(C#N)N2CCC(c3ccccc3)=N2)cc1OC (centres undefined)
inactive: Potency [1] | Potency [2] | Potency [3] | Potency [7]

CN1CCN(c2ncc3nc(-c4cccs4)c(=O)n(CCc4ccccc4)c3n2)CC1
inactive: Potency [8] > 11.4 µM | Potency [21] > 9.22 µM | Potency [16] | outcome [15] | Potency [23] | Potency [20] | Potency [1] | Potency [2] | Potency [3] | Potency [4]
active: Potency [22] 3.16 µM
